According to PubChem BioAssay (EPA / NIEHS):
Where a structure was tested more than once in an assay, its records may differ in their call. Activity calls are given as the source filed them. The calls were made as follows: active = hit-call score of the fitted dose curve at least 0.9, where 1 is the maximum; inactive = score below 0.9.

Assay: ATG_EGR_CIS: Attagene CIS-FACTORIAL HepG2 Assay for human Early Growth Response 1 (EGR1) (AID 2282938)
Conditions: HepG2 Attagene CIS-FACTORIAL EGR reporter mRNA; actives raise or lower the signal
Experimental: ATG_CIS is a cell-based, multiplexed-readout assay that uses HepG2, a human liver cell line, with measurements taken at 24 hours after chemical dosing in a 24-well plate.ATG_EGR_CIS is one of 52 assay component(s) measured or calculated from the ATG_CIS assay. It is designed to make measurements of mRNA induction, a form of inducible reporter, as detected with fluorescence intensity signals by Reverse transcription polymerase chain reaction (RT-PCR) and Capillary electrophoresis technology.Data from the assay component ATG_EGR_CIS was analyzed into 1 assay endpoint. This assay endpoint, ATG_EGR_CIS, was analyzed with bidirectional fitting relative to DMSO as the negative control and baseline of activity. Using a type of inducible reporter, measures of mRNA for gain or loss-of-signal activity can be used to understand the reporter gene at the transcription factor-level as they relate to the gene EGR1. Furthermore, this assay endpoint can be referred to as a primary readout, because this assay has produced multiple assay endpoints where this one serves a reporter gene function. To generalize the intended target to other relatable targets, this assay endpoint is annotated to the dna binding intended target family, where the subfamily is zinc finger.
Human liver HepG2 cells are transiently transfected with multiple reporter transcription units (MRTUs) in 6-well plates using FuGene 6 reagent (Roche; 3 ml FuGene/1 mg DNA). The MRTU constructs are regulated by a cis-regulating element (promoter). […] A major difference between the CIS and TRANS system is that in CIS activities of endogenous TFs are measured, whereas the TRANS assay evaluates changes in activities of exogenous, chimeric NR-Gal4 proteins. […] At the end of 24 hour incubation, total RNA was isolated using TriZol reagent (Invitrogen). The isolated RNA is then reverse-transcribed using oligo(dT) primer and Mo-MLV reverse transcriptase (Invitrogen) with DNAse I (Ambion) treatment for 30 min. The one-tenth of the produced cDNA was amplified by PCR using Taq DNA polymerase (Invitrogen) and two reporter sequence-specific primers. The PCR products were fluorescently labeled by primer extension with 6-arboxyfluorescein (6-FAM) 5'-labeled reporter sequence-specific primer (2 min at 95 C, 20 s at 68 C and 10 min at 72 C) and these products were digested with 5U of HpaI (New England Biolabs) for 2h at 37 C. The fragments were purified using Qiaquick PCR columns (Qiagen), analyzed on an ABI 3130xL genetic analyzer (Applied Biosystems) with peak positions identified by using a set of X-rhodamine (ROX)-labeled MapMarker1000 molecular weight standards (BioVentures). The raw capillary electrophoresis data was processed using Attagraph software (Attagene).

Structure (SMILES) | outcome | AC50
CCCCCCOC(=O)CC(CC(=O)OCCCCCC)(OC(=O)CCC)C(=O)OCCCCCC | inactive | –
CC(C)CCCCCCOC(=O)C1CCCCC1C(=O)OCCCCCCC(C)C (stereo not given) | inactive | –
C=CN1CCCC1=O | inactive | –
CCc1ccc(O)c(C(C)(C)C)c1 | inactive | –
O=C(O)CO | inactive | –
CCCCCCCCCCCCCCO | inactive | –
Cc1nc(-c2ccccn2)ncc1C(=O)Nn1cc(C)c2cc(F)ccc21 | inactive | –
O=S(=O)(O)CCC(F)(F)C(F)(F)C(F)(F)C(F)(F)C(F)(F)C(F)(F)F | inactive | –
OC(Cn1cncn1)(Cn1cncn1)c1ccc(F)cc1F | inactive | –
Cc1ncc([C@@H](CCCCCCc2ccc3c(n2)NCCC3)CC(=O)O)cn1 | inactive | –
Nc1ccn([C@@H]2O[C@H](CO)[C@@H](O)[C@@H]2O)c(=O)n1 | inactive | –
NC(=O)N1c2ccccc2C=Cc2ccccc21 | inactive | –
CCCCOC(=O)c1ccccc1 | inactive | –
c1ccc(C(O[C@@H]2CCCN(CCc3ccc4c(c3)OCO4)C2)c2ccccc2)cc1 | – | 33 µM (active)
O=C(O)c1ccc2c(c1)nc(C(=O)NC1CCN(C3CC3)CC1)n2Cc1cc(-c2ccc(Cl)s2)on1 | inactive | –
O=C(Cl)C(F)(F)C(F)(F)C(F)(F)C(=O)Cl | inactive | –
CCCCC(CC)C(=O)OCCOCCOCCOC(=O)C(CC)CCCC (stereo not given) | inactive | –
O=C(O)c1cccc(C(=O)O)c1 | inactive | –
CCOC(N)=O | inactive | –
COc1cc(C(C)C)c2c(c1)S(=O)(=O)N(COc1cc(=O)n3cccc(OCCN4CCCCC4)c3n1)C2=O | – | 2.75 µM (active)

Structure (SMILES) | outcome | AC50
NC(=O)N(O)[C@@H]1COc2cc(OCc3ccccc3)ccc21 | inactive | –
OCc1c[nH]c2ccccc12 | inactive | –
FC(F)C(F)(F)COCC1CO1 (stereo not given) | inactive | –
OC(O)(C(F)C(O)(O)C(F)(F)F)C(F)(F)F | inactive | –
CCCCCCCCN(C)C | inactive | –
CCc1cccc(CC)c1N | inactive | –
Cn1cc[nH]c1=S | inactive | –
OCC(CO)(CO)CO | inactive | –
CCCCCCCCCCCCCCCCOS(=O)(=O)O | inactive | –
CCCOc1ccc(S(=O)(=O)N2CCN(CC)CC2)cc1-c1nc2c(CC)n(Cc3ccccn3)nc2c(=O)[nH]1 | – | 22.2 µM (active)
FC(F)=C(F)C(F)(F)C(F)(F)C(F)(F)C(F)(F)C(F)(F)C(F)(F)F | inactive | –
OC[C@H]1O[C@@H]2O[C@H]3[C@H](O)[C@@H](O)[C@@H](O[C@H]4[C@H](O)[C@@H](O)[C@@H](O[C@H]5[C@H](O)[C@@H](O)[C@@H](O[C@H]6[C@H](O)[C@@H](O)[C@@H](O[C@H]7[C@H](O)[C@@H](O)[C@@H](O[C@H]1[C@H](O)[C@H]2O)O[C@@H]7CO)O[C@@H]6CO)O[C@@H]5CO)O[C@@H]4CO)O[C@@H]3CO | inactive | –
C[C@]12C=CC(=O)C=C1CC[C@H]1[C@@H]3C[C@@H](O)[C@](O)(C(=O)CO)[C@@]3(C)C[C@H](O)[C@@]12F | inactive | –
Cc1nccn1-c1ccc(Sc2cccc(C3(C(N)=O)CCOCC3)c2)cc1 | – | 4.56 µM (active)
c1ccc2ncccc2c1 | inactive | –
CCCCCCCCCC | inactive | –
OCCOCCOCCO | inactive | –
C=CCc1cc(S(=O)(=O)c2ccc(O)c(CC=C)c2)ccc1O | – | 45.8 µM (active)
CCN(CC)C(=S)SSC(=S)N(CC)CC | – | 125 µM (active)
S=P(N1CC1)(N1CC1)N1CC1 | inactive | –
